# Results reported in publication PMC11062922 (Nature Chemical Biology, 2023).
# Like-named read-outs stand apart in the source and are kept apart here.
# Key:
# [1] = system: CDK1_CycB1; conditions: Highest Assay Concentration (M): 9.9999999999999995E-7
# [2] = system: CK2alpha1; conditions: Highest Assay Concentration (M): 9.9999999999999995E-7
# [3] = system: CK2alpha2; conditions: Highest Assay Concentration (M): 9.9999999999999995E-7
# [4] = system: BMPR2; parameters: species or system human, MV4-11 + K-562 + COLO205 + SK-N-BE2 + OVCAR-8; conditions: read-out: apparent Kd, compound concentrations: 100 nM and 1000 nM (sheet 'Samples'), n = 1
# [5] = system: ILK; parameters: species or system human, MV4-11 + K-562 + COLO205 + SK-N-BE2 + OVCAR-8; conditions: read-out: apparent Kd, n = 1
# [6] = system: ACAD8; parameters: species or system human, MV4-11 + K-562 + COLO205 + SK-N-BE2 + OVCAR-8; conditions: read-out: apparent Kd, n = 1
# [7] = system: VDAC3; parameters: species or system human, MV4-11 + K-562 + COLO205 + SK-N-BE2 + OVCAR-8; conditions: read-out: apparent Kd, n = 1
# [8] = system: LIMK1; parameters: species or system human, MV4-11 + K-562 + COLO205 + SK-N-BE2 + OVCAR-8; conditions: read-out: apparent Kd, n = 1
# [9] = system: NEK3; parameters: species or system human, MV4-11 + K-562 + COLO205 + SK-N-BE2 + OVCAR-8; conditions: read-out: apparent Kd, n = 1
# [10] = system: MST1R; parameters: species or system human, MV4-11 + K-562 + COLO205 + SK-N-BE2 + OVCAR-8; conditions: read-out: apparent Kd, n = 1
# [11] = system: SIK3; parameters: species or system human, MV4-11 + K-562 + COLO205 + SK-N-BE2 + OVCAR-8; conditions: read-out: apparent Kd, n = 1
# [12] = system: GRK6; parameters: species or system human, MV4-11 + K-562 + COLO205 + SK-N-BE2 + OVCAR-8; conditions: read-out: apparent Kd, n = 1
# [13] = system: MAP2K6; parameters: species or system human, MV4-11 + K-562 + COLO205 + SK-N-BE2 + OVCAR-8; conditions: read-out: apparent Kd, n = 1
# [14] = system: BMPR1B; parameters: species or system human, MV4-11 + K-562 + COLO205 + SK-N-BE2 + OVCAR-8; conditions: read-out: apparent Kd; compound concentrations:100 nM and 1000 nM (sheet 'Samples'); n = 1
# [15] = system: CAMK2G; parameters: species or system human, MV4-11 + K-562 + COLO205 + SK-N-BE2 + OVCAR-8; conditions: read-out: apparent Kd; compound concentrations: 100 nM and 1000 nM (sheet 'Samples'), CATDS: 2.3496297830239501E-2; n = 1
# [16] = system: CLK2; parameters: species or system human, MV4-11 + K-562 + COLO205 + SK-N-BE2 + OVCAR-8; conditions: read-out: apparent Kd, compound concentrations: 100 nM and 1000 nM (sheet 'Samples'), n = 1
# [17] = system: CDK13; parameters: species or system human, MV4-11 + K-562 + COLO205 + SK-N-BE2 + OVCAR-8; conditions: read-out: apparent Kd, compound concentrations: 100 nM and 1000 nM (sheet 'Samples'), n = 1
# [18] = compound concentrations:100 nM and 1000 nM (sheet 'Samples')
smiles,measurement,setting,value
CONC1=NC(=O)/C(=C/c2ccc3ncccc3c2)S1 [RO4613269-000],IC50,[1],2.74e-06 M
same,IC50,[2],1.16e-07 M
same,IC50,[3],6.53e-08 M
O=C(O)C(F)(F)F.O=c1[nH]ccc2nc(N[C@@H]3CCNC3)nc(Nc3ccc4c(c3)S(=O)(=O)CC4)c12 [GSK2181306A],potency estimated from few doses,[4]; CATDS: 3.4513086619766098E-2,0.0687 µM
same,potency estimated from few doses,"[5]; compound concentrations: 100 nM and 1000 nM (sheet 'Samples'), CATDS: 7.7202242880441098E-3",2.32 µM
COc1ccc(-c2cc3c(N)ncnc3o2)cc1 [GW642138X],potency estimated from few doses,"[6]; compound concentrations: 100 nM and 1000 nM (sheet 'Samples'), CATDS: 9.2281876473195495E-2",2.17 µM
same,potency estimated from few doses,"[7]; compound concentrations: 100 nM and 1000 nM (sheet 'Samples'), CATDS: 9.45617395095774E-2",2.06 µM
COC(=O)c1cccc(NC(=O)NC2CCN(c3ccnc(Nc4cc(OC)c(OC)c(OC)c4)n3)C2)c1 (stereo not drawn) [GSK1379767A],potency estimated from few doses,"[7]; compound concentrations: 100 nM and 1000 nM (sheet 'Samples'), CATDS: 0.107496122866376",1.48 µM
CC(C)Oc1ccc2c(-c3ccnc(Nc4ccc(N5CCN(C)CC5)cc4)n3)cnn2n1 [GW696155X],potency estimated from few doses,[8]; [18],0.576 µM
same,potency estimated from few doses,[9]; [18],0.421 µM
O=C(O)C(F)(F)F.O=C(O)C(F)(F)F.O=c1[nH]ccc2nc(N[C@@H]3CCCNC3)nc(Nc3ccc(S(=O)(=O)N4CCOCC4)cc3)c12.O=c1[nH]ccc2nc(N[C@@H]3CCCNC3)nc(Nc3ccc(S(=O)(=O)N4CCOCC4)cc3)c12 [GSK2177277A],potency estimated from few doses,[4]; CATDS: 8.2432165271610295E-3,0.514 µM
same,potency estimated from few doses,"[10]; compound concentrations: 100 nM and 1000 nM (sheet 'Samples'), CATDS: 6.3226356559210701E-3",1.69 µM
same,potency estimated from few doses,"[11]; compound concentrations: 100 nM and 1000 nM (sheet 'Samples'), CATDS: 6.8651363479693096E-3",1.09 µM
COc1cc(Nc2nccc(N3CCC(NC(=O)c4cccc(NC(C)=O)c4)C3)n2)cc(OC)c1OC (stereo not drawn) [GSK1379754A],potency estimated from few doses,"[8]; compound concentrations: 100 nM and 1000 nM (sheet 'Samples'), CATDS: 8.2781561075995602E-2",1.83 µM
NC(=O)c1cc(-c2ccccc2)cc2c(C3CCNCC3)c[nH]c12 [GSK301362A],potency estimated from few doses,[6]; [18],1.75 µM
CCn1c(-c2cccnc2O)nc2cnccc21 [SB-736715],potency estimated from few doses,"[12]; compound concentrations: 100 nM and 1000 nM (sheet 'Samples'), CATDS: 1.19944612945155E-2",2.19 µM
same,potency estimated from few doses,"[5]; compound concentrations: 100 nM and 1000 nM (sheet 'Samples'), CATDS: 1.2476704483333699E-2",1.98 µM
same,potency estimated from few doses,"[10]; compound concentrations: 100 nM and 1000 nM (sheet 'Samples'), CATDS: 1.2580908946689701E-2",1.93 µM
CCn1c(-c2nonc2N)nc2c(C#CC(C)(C)O)nc(O[C@@H](CN)c3ccccc3)cc21.O=C(O)C(F)(F)F [GSK1007102B],potency estimated from few doses,[13]; [18],1.69 µM
c1cnn2ncc(-c3ccnc(Nc4ccc5c(c4)OCCO5)n3)c2c1 [GW806290X],potency estimated from few doses,"[9]; compound concentrations: 100 nM and 1000 nM (sheet 'Samples'), CATDS: 2.00420212482838E-2",2 µM
CNCc1ccc(-c2cc(-c3nc(-c4ccc(S(=O)(=O)C(C)C)cc4)cnc3N)on2)cc1 [VE-822],potency estimated from few doses,[14],0.868 µM
COc1cc[nH]c1/C=C1\C(=O)Nc2ccc(F)c(C#CC3(O)CCNCC3)c21.Cl [RO0282986-001],potency estimated from few doses,[15],0.154 µM
same,potency estimated from few doses,[16]; CATDS: 1.56056735722173E-2,0.36 µM
same,potency estimated from few doses,"[13]; compound concentrations: 100 nM and 1000 nM (sheet 'Samples'), CATDS: 9.6893915598830205E-3",1.5 µM
CN(C)CC(O)COc1ccc(Nc2nccc(-c3cnn4nc(N5CCOCC5)ccc34)n2)cc1 (stereo not drawn) [GW767488X],potency estimated from few doses,[9]; [18],0.467 µM
FC(F)(F)c1ccc(-c2ncn(CCCN3CCOCC3)c2-c2ccncc2)cc1 [SB-217780],potency estimated from few doses,"[6]; compound concentrations: 100 nM and 1000 nM (sheet 'Samples'), CATDS: 0.18065047008749499",2.21 µM
CCN(CC)Cc1ccc(Nc2nccc(-c3cnn4ncccc34)n2)cc1 [GW780056X],potency estimated from few doses,[17]; CATDS: 1.9982527917222499E-2,1.33 µM
c1ccc(-c2n[nH]cc2Nc2ccnc3ccccc23)nc1 [GW694077X],potency estimated from few doses,[16]; CATDS: 3.5523964233137598E-2,0.477 µM
Cc1occc1-c1nc(N)c(OC[C@@H](N)Cc2c[nH]c3ccccc23)cc1-c1cc2c(C)n[nH]c2cn1 [GSK1660450B],potency estimated from few doses,[11]; [18],0.154 µM
same,potency estimated from few doses,[7]; [18],0.102 µM
NS(=O)(=O)c1ccc(NC=C2C(=O)Nc3ccc4ncsc4c32)cc1 [GW589933X],potency estimated from few doses,[17]; CATDS: 1.7118564959648301E-2,1.7 µM
Nc1nc(-c2ccc3c(N)n[nH]c3c2)cc(N2CCCC(NC(=O)c3ccccc3)C2)n1 (stereo not drawn) [GSK2286775B],potency estimated from few doses,[5]; [18],1.79 µM
same,potency estimated from few doses,[10]; [18],2.25 µM
Cl.Cl.NCC(NCc1ccc(-c2ccnc3[nH]ccc23)s1)c1ccccc1.NCC(NCc1ccc(-c2ccnc3[nH]ccc23)s1)c1ccccc1 (stereo not drawn) [GSK1321565A],potency estimated from few doses,[12]; [18],1.6 µM
CC(C)N1CC(=O)N(C)c2cnc(Nc3cccc(S(=O)(=O)CCN4CCOCC4)c3)nc21 [BI00009348],potency estimated from few doses,[4]; CATDS: 7.5564324360796103E-2,0.646 µM
O=C(Nc1n[nH]c2nc(-c3ccccc3O)ccc12)C1CC1 [SB-711880],potency estimated from few doses,[13]; [18],1.81 µM
